An excerpt weighted towards active compounds, which were near 3% of everything screened.
zVAD death inh – L929 zVAD cell death inhibition; 220,000 compounds, 0.38% hits; AID 1377; viability rescue, % at 10 µM; L929 zVAD necroptosis rescue, ATP luminescence, 24 h; with zVAD 60 µM;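 active = activation, scaled between plate controls, above about 75%, limit read from the data; inactive = activation under that limit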;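 note: 0% = zVAD with DMSO and 100% = DMSO alone without zVAD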
Efa HMGR inh – blocks class II HMG-CoA reductase of Enterococcus faecalis; purified E. faecalis HMGR, NADPH absorbance 340 nm kinetic; inhibition, % at 10 µM; 190,000 compounds, 0.41% hits;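 active = inhibition above a set limit, the median over all tested compounds plus 3 SD, cut at about 9.5% in these data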;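 note: enzyme runs in reverse so mevalonate oxidation gives rising NADPH absorbance; 0% = complete reaction with DMSO and 100% = background rate lacking mevalonate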
14-3-3 Bad PPI – disrupts binding of bovine 14-3-3 zeta to phospho-Bad peptide | TR-FRET 14-3-3zeta/Dy647-pBad peptide displacement, 1 h | inhibition, % at 21.7 µM | P63103 | 220,000 compounds, 0.71% hits;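 active = inhibition above about 70%, limit read from the data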;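 note: 0% = full 14-3-3 plus peptide FRET controls and 100% = background without 14-3-3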
Target sequence (P63103 whole entry, looked up): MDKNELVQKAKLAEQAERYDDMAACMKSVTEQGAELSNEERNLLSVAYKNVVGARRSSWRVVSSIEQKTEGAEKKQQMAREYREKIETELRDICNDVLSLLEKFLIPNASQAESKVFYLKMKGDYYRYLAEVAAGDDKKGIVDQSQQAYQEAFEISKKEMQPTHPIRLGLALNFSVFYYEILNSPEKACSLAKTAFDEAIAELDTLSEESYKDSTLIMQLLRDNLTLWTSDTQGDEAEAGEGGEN
TNF necrop inh – TNF-alpha cell death inhibition in Jurkat FADD-/- cells; Jurkat FADD-/- TNF necroptosis rescue, ATP luminescence, 24 h; 0 = TNF only, 100 = no-TNF cells; 220,000 compounds, 0.068% hits; AID 463075; activation (protection from cell death), % at 10 µM;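 active = activation, meaning protection from cell death, of at least 50% relative to plate controls; inactive = activation below 50%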;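 note: necroptosis triggered by 40 ng/mL TNF-alpha added together with compound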
ROMK primary – human ROMK K+ channel modulation, primary screen | B-score at 10 µM | P48048 | Tet-inducible ROMK, thallium flux fluorescence; actives lie on both sides | 130,000 compounds, 2% hits | AID 1918;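 active = signal ratio slope over the read window, or its plate-corrected B-score, at least 3 SD from the plate mean, either direction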;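 note: B-score of the F/F0 ratio slope over 7 to 12 s after thallium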
Calpain2 inh – inhibitors of pig calpain II; purified calpain II, fluorogenic peptide substrate, 30 min; inhibition, % at 16 µM; 220,000 compounds, 0.37% hits; AID 1236;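 active = inhibition above about 50%, limit read from the data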
zVAD death conf – confirmed blocker of zVAD induced death in L929 cells. 760 compounds, 16% hits. L929 zVAD-induced necroptosis rescue, ATP luminescence, 24 h. shares compounds with zVAD death inh. activation (protection from necroptosis), % at 10 µM;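 active = mean protection from necroptosis of at least 50% over duplicate tests; inactive = mean protection below 50%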;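 note: 0% = cells with zVAD alone and 100% = vehicle cells without zVAD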
* = called active by the depositor; i = inactive; . = not tested or not shown.

SMILES	zVAD death inh	Efa HMGR inh	14-3-3 Bad PPI	TNF necrop inh	ROMK primary	Calpain2 inh	zVAD death conf
CC(=O)Nc1cccc(-c2nc3ccccc3s2)c1	55.0	-2.5	5.0	-2.9	0.309	-20.1	.
O=C(Nc1nccs1)c1ccc(N2C(=O)[C@@H]3[C@H](C2=O)[C@H]2C=C[C@@H]3C2)cc1	79.4*	.	0.5	17.2	0.074	-0.9	2.2
Cc1ccc(NC(=O)CSc2nc3ccccc3c(=O)n2CCCN2CCCCC2)cc1C	1.8	-4.1	10.6	-1.9	.	-9.7	.
CCN(CC(=O)NCc1ccc(Cl)cc1)S(=O)(=O)c1ccc(NC(C)=O)cc1	0.8	0.8	1.6	0.8	0.0881	15.6	.
CC12CCC(C/C1=N/OC(=O)c1cccc([N+](=O)[O-])c1)C2(C)C (centres undefined)	3.7	-6.5	10.3	-0.4	-0.625	10.3	.
COc1cc(/C=N/Nc2ccc(C(F)(F)F)cn2)ccc1O	78.9*	-2.6	-9.2	45.3	0.547	-10.1	92.9*
Cc1ccc(/C=C2/SC(=S)N(CC(=O)Nc3ncc(Cc4ccc(C)cc4)s3)C2=O)cc1	75.2*	-1.3	2.5	-0.8	.	-65.7	0.2
CCn1c(=O)c(=O)[nH]c2cc(C(=O)NC3CC3)ccc21	-0.3	-3.0	-5.9	1.6	0.782	4.6	.
COc1cc(CO)ccc1OCC(=O)Nc1ccc(Br)cc1	76.0*	1.5	-5.5	1.3	-0.723	-4.5	0.4
COc1ccc(/C=C/c2nc(-c3ccccc3O)n[nH]2)cc1OC	81.3*	-1.6	0.0	0.5	.	-32.6	4.0
COc1cc(/C=C/C(=O)c2ccc(NS(=O)(=O)c3ccc(C)cc3)cc2)cc(OC)c1O	102.8*	-4.0	2.5	0.7	.	0.6	6.4
CC(C)(C)c1cc(NC(=O)Nc2ccc(Br)cc2Cl)no1	76.1*	0.4	2.0	1.9	1.43	5.9	1.6
CC(C)(C)c1cc(NCc2ccccn2)n2ncc(-c3ccc(Cl)cc3)c2n1	77.3*	.	-6.3	3.6	.	-73.4	1.1
c1cncc(-c2nc(NCCCn3ccnc3)c3ccccc3n2)c1	75.1*	1.5	-8.0	1.1	-2.01	1.2	32.4
O=C1NC(=S)SC1=C1CCCC1	0.6	2.5	-11.4	-0.1	.	-14.4	.
FC(F)(F)c1cnc(Sc2ncn[nH]2)c(Cl)c1	-0.6	-4.0	2.9	0.5	-0.0897	6.3	.
CC1CCN(S(=O)(=O)c2ccc(NC(=O)CCN3C(=O)c4ccccc4C3=O)cc2)CC1	0.0	-6.9	0.8	0.6	-0.456	43.1	.
CCOc1ccc(-n2c(C)nc3cc(C(=O)NCc4ccc5c(c4)OCO5)ccc32)cc1	0.1	-5.1	-4.4	0.5	2.32	26.2	.
COc1cc2cccc(OC)c(=O)c2c(OC)c1OC	1.6	-1.9	-16.2	0.0	0.611	21.3	.
NC(=O)Cc1ccc(Nc2nnc(-c3ccccc3)c3ccccc23)cc1	0.4	-0.3	2.5	-2.0	.	-8.9	.
COC(=O)c1ccc(/C=N/Nc2nc3ccccc3[nH]2)cc1	81.9*	-3.8	-19.5	15.7	0.235	7.8	8.0
CC(=O)c1sc(Nc2ccccn2)nc1C	95.5*	1.8	0.0	-3.5	.	-19.6	0.7
CC1=C(C(=O)c2ccccc2)C(c2ccc(OC(F)F)cc2)NC(=S)N1 (centres undefined)	1.2	-0.5	-12.6	0.5	-0.524	-21.2	.
O=C1S/C(=C/c2ccc(N3CCOCC3)o2)C(=O)N1Cc1ccc(F)cc1	-0.2	4.3	20.2	-0.8	.	12.9	.
Cc1nc(N)sc1C(=O)OCC(C)C	0.3	-2.9	4.2	-0.8	-0.4	27.6	.
COc1ccc(Nc2nnc(-c3ccc(O)cc3)c3ccccc23)cc1	75.1*	1.5	0.7	-6.8	-1.75	29.1	38.9
CC(C)(C)C1CCc2nc(NC(=O)Cc3cn4ccsc4n3)sc2C1 (centres undefined)	76.1*	-4.0	-6.7	3.6	0.00705	-64.7	23.3
O=C(Nc1nccs1)c1cccc(N2C(=O)C3C4C=CC(C4)C3C2=O)c1 (centres undefined)	78.2*	1.9	-5.4	11.0	.	16.7	17.3
O=C(COc1ccc(/C=N/NC(=O)C(=O)N2CCCCCC2)cc1)Nc1ccccc1Cl	78.2*	-2.9	-0.3	0.3	.	16.9	44.9
